The text below walks through data of article PMC7862700, “An all-to-all approach to the identification of sequence-specific readers for epigenetic DNA modifications on cytosine”.

Common to all, as to test: DAPPL (digital affinity profiling via proximity ligation, sequencing); 10 mM Tris-HCl pH 7.5, 50 mM NaCl, 1 mM DTT, 4% glycerol, room temperature, 30 min; GST-TFs on glutathione beads, 16-mer random dsDNA library, 0.1% formaldehyde crosslink after washing; high values mean tight binding
In one assay the target is T1, FLI1 (Homo sapiens, UniProt Q01543 1-452).
T1 sequence: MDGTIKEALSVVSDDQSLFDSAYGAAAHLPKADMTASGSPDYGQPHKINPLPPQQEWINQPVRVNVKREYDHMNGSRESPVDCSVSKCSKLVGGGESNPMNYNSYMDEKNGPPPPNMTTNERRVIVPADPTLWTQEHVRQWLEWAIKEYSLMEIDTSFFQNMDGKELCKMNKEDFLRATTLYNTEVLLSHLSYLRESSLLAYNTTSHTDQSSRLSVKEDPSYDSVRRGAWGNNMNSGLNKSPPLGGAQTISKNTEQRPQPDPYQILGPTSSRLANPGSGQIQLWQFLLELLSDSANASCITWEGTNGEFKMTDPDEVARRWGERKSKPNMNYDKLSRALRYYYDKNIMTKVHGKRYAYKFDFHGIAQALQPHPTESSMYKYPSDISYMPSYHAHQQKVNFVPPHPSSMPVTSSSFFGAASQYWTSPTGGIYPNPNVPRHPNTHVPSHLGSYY
As to conditions: protein: recombinant; tags: N-terminal GST; dsDNA, one strand shown. The essentials: (§1)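 In yeast, human transcription factors were expressed with a GST fusion, then pulled down on glutathione beads and given DNA barcodes. Pooled with a tag-only sample, they were exposed to 200 nmole of a 16-mer random double-stranded DNA library (Tris/NaCl/DTT/glycerol buffer, room temperature, 30 min), washed, crosslinked with 0.1% formaldehyde, proximity-ligated using BsaI/T4 ligase for 1 h at 37 °C, PCR-amplified and read on an Illumina NextSeq500. Each hexamer's frequency of reads for a factor, divided by the matching frequency for the tag-only sample, gives the binding signal.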

The target in a further assay is T2, ELK1 (Homo sapiens, UniProt P19419 1-428).
T2 sequence: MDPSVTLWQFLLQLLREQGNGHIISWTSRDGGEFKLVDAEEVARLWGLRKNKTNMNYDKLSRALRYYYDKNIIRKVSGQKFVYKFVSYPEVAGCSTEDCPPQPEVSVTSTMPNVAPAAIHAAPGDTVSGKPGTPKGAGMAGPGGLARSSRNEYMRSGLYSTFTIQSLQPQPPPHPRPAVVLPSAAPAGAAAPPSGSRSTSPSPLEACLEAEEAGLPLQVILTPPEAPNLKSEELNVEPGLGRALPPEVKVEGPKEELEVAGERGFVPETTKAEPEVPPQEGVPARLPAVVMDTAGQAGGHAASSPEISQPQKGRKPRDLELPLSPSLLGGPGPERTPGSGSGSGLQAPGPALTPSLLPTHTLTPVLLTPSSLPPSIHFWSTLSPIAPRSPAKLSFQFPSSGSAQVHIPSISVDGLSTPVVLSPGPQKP
As to conditions: protein: recombinant; tags: N-terminal GST; dsDNA, one strand shown. Put shortly: as §1

The next assay concerns the target T3, GABPA (Homo sapiens, UniProt Q06546 1-454).
T3 sequence: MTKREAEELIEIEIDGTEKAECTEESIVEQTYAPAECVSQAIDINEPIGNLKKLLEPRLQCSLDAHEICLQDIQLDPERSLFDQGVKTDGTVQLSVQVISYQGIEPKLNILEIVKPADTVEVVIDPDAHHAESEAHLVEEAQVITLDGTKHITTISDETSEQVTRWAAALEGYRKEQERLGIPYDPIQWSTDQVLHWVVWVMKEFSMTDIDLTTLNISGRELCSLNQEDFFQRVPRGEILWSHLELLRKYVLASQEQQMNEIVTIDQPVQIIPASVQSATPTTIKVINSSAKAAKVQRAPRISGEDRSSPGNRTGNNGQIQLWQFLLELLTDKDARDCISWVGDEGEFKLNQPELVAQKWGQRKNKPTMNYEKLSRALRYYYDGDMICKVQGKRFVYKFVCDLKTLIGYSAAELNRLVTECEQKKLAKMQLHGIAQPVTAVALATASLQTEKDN
As to conditions: protein: recombinant; tags: N-terminal GST; dsDNA, one strand shown. Put shortly: as §1

For another assay, the target named is T4, ERG (Homo sapiens, UniProt P11308 1-479).
T4 sequence: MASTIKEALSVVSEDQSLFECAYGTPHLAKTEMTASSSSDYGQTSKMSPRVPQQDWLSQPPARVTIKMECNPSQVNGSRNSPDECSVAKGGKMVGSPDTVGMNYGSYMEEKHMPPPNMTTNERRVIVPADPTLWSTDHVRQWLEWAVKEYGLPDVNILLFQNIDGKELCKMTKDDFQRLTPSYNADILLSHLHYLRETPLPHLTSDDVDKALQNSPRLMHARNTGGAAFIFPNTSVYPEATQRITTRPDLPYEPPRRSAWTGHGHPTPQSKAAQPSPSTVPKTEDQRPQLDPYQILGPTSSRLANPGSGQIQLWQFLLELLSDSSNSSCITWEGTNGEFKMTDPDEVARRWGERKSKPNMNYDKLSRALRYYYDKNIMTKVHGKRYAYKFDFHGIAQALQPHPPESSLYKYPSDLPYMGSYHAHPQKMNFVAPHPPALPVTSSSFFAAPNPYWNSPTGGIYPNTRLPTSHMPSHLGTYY
As to conditions: protein: recombinant; tags: N-terminal GST; dsDNA, one strand shown. Put shortly: as §1

For a further assay, the target named is ELF1 (Homo sapiens, UniProt P32519 1-619). As to conditions: protein: recombinant; tags: N-terminal GST; dsDNA, one strand shown. Put shortly:
as §1

The target in another assay is T5, EHF (Homo sapiens, UniProt Q9NZC4 1-300).
T5 sequence: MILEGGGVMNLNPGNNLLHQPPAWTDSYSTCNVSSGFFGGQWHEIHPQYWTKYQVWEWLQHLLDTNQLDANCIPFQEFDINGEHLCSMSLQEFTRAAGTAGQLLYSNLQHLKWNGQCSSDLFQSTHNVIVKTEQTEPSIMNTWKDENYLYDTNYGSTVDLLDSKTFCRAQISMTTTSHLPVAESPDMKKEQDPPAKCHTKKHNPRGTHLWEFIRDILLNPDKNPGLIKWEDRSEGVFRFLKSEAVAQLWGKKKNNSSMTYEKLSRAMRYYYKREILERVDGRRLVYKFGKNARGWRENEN
As to conditions: protein: recombinant; tags: N-terminal GST; dsDNA, one strand shown. Put shortly:
as §1

The target in another assay is SPI1 (Homo sapiens, UniProt P17947 1-270). As to conditions: protein: recombinant; tags: N-terminal GST; dsDNA, one strand shown. Put shortly: as §1
For another assay, the target named is SPIB (Homo sapiens, UniProt Q01892 1-262). As to conditions: protein: recombinant; tags: N-terminal GST; dsDNA, one strand shown. Put shortly:
as §1

For a further assay, the target named is T6, ELK3 (Homo sapiens, UniProt P41970 1-407).
T6 sequence: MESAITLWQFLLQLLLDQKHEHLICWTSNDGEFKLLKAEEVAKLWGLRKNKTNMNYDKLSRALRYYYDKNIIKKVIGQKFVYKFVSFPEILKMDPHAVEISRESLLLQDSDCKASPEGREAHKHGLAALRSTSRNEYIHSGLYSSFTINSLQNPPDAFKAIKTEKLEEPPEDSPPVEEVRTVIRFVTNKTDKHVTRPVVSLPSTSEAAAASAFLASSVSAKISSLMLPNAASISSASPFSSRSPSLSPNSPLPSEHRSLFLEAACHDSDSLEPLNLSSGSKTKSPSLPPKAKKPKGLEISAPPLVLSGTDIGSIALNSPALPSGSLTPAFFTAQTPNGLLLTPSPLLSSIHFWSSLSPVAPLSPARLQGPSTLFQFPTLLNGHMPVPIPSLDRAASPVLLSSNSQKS
As to conditions: protein: recombinant; tags: N-terminal GST; dsDNA, one strand shown. The essentials: as §1

For a further assay, the target named is T7, FEV (Homo sapiens, UniProt Q99581 1-238).
T7 sequence: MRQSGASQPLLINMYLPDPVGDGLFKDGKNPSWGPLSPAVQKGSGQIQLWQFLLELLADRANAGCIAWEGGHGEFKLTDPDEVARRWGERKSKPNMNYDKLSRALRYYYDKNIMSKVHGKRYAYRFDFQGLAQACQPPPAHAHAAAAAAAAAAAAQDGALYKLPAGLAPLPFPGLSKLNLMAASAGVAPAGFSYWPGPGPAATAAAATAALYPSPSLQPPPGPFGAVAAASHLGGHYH
As to conditions: protein: recombinant; tags: N-terminal GST; dsDNA, one strand shown. The essentials: as §1

The target in a further assay is ETV5 (Homo sapiens, UniProt P41161 1-510). As to conditions: protein: recombinant; tags: N-terminal GST; dsDNA, one strand shown. Put shortly:
as §1

A further assay has as its target HSF1 (Homo sapiens, UniProt Q00613 1-529). As to conditions: protein: recombinant; tags: N-terminal GST; chain copies: 3; dsDNA, one strand shown. The essentials: as §1
In the next assay the target is T8, SPIC (Homo sapiens, UniProt Q8N5J4 1-248).
T8 sequence: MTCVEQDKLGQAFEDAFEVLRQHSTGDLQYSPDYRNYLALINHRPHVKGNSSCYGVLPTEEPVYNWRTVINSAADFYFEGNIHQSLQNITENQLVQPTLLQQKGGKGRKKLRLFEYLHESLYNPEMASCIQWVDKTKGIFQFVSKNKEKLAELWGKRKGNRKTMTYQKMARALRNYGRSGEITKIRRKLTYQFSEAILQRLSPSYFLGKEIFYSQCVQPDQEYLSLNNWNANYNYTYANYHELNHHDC
As to conditions: protein: recombinant; tags: N-terminal GST; dsDNA, one strand shown. Put shortly:
as §1

Another assay concerns the target ELF4 (Homo sapiens, UniProt Q99607 1-663). As to conditions: protein: recombinant; tags: N-terminal GST; dsDNA, one strand shown. The essentials:
as §1

For the next assay, the target named is T9, ELK4 (Homo sapiens, UniProt P28324-2 1-405).
T9 sequence: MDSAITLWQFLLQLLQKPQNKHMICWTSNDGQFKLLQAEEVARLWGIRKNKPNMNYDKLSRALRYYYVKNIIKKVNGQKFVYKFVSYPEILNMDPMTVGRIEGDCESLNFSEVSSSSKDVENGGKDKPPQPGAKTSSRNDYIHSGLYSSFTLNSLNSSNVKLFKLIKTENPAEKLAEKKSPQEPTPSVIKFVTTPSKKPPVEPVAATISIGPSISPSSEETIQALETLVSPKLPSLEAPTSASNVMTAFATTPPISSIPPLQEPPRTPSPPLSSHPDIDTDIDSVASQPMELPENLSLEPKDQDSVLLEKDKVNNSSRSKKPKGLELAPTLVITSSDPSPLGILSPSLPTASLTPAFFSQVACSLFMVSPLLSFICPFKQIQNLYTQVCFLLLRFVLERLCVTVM
As to conditions: protein: recombinant; tags: N-terminal GST; dsDNA, one strand shown. The essentials: as §1

The next assay has as its target T10, ETV2 (Homo sapiens, UniProt O00321 1-342).
T10 sequence: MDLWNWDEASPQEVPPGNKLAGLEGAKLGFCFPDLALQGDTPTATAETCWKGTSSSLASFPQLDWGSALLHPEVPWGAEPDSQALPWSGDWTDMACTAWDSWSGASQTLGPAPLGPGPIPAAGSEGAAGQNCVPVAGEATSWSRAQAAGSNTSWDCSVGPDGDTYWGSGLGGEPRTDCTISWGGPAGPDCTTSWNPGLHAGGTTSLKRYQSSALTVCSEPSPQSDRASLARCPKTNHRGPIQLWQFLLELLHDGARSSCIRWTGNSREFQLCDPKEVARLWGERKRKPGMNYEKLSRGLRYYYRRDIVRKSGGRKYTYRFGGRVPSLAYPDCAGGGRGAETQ
As to conditions: protein: recombinant; tags: N-terminal GST; dsDNA, one strand shown. The essentials: as §1

For another assay, the target named is T11, ELF3 (Homo sapiens, UniProt P78545 1-371).
T11 sequence: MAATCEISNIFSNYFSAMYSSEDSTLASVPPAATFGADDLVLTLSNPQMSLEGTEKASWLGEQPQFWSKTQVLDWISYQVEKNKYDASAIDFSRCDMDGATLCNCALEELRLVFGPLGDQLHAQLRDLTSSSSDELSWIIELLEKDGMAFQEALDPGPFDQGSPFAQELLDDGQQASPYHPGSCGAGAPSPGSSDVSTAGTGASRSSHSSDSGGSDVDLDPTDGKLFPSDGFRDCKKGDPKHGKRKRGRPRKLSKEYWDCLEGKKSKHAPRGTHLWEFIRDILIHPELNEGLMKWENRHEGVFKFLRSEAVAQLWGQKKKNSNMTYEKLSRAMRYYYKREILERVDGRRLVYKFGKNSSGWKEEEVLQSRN
As to conditions: protein: recombinant; tags: N-terminal GST; dsDNA, one strand shown. The essentials:
as §1

For another assay, the target named is CRX (Homo sapiens, UniProt O43186 1-299). As to conditions: protein: recombinant; tags: N-terminal GST; dsDNA, one strand shown. Put shortly:
as §1

A further assay has as its target ETV1 (Homo sapiens, UniProt P50549 1-477). As to conditions: protein: recombinant; tags: N-terminal GST; dsDNA, one strand shown. The essentials:
as §1

Sequence of SPIB (Q01892 whole entry): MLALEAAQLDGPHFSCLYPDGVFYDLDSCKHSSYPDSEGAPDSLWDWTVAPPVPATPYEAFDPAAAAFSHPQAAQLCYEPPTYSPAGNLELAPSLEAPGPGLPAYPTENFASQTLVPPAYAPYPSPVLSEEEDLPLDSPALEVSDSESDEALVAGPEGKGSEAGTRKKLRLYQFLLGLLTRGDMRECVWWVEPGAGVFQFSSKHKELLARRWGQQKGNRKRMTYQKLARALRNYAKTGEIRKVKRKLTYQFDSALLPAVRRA
Sequence of ELF1 (P32519 whole entry): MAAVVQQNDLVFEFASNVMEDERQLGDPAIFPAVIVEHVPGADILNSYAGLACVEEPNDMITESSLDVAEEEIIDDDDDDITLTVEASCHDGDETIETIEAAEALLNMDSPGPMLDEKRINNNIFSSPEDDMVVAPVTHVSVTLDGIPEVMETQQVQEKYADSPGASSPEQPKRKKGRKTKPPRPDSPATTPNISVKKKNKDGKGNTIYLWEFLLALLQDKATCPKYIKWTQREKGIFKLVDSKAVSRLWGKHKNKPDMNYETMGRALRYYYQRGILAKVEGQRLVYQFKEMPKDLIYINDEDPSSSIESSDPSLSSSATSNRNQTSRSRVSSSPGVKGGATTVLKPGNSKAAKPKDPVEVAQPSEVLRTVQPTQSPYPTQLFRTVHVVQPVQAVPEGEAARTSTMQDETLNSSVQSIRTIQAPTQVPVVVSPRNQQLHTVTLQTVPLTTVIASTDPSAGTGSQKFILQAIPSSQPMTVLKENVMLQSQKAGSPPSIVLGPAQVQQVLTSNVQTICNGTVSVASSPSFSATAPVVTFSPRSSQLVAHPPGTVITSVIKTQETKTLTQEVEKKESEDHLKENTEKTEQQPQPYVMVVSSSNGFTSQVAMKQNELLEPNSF
Sequence of CRX (O43186 whole entry): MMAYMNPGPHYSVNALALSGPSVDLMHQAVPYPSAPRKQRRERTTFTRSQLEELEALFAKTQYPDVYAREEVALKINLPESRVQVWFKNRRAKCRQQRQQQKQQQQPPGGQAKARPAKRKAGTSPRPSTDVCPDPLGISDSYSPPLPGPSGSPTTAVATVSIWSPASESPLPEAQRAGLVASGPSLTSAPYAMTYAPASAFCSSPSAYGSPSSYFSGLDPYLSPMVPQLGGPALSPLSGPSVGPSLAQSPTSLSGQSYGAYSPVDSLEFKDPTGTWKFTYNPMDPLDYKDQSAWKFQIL
Sequence of ELF4 (Q99607 whole entry): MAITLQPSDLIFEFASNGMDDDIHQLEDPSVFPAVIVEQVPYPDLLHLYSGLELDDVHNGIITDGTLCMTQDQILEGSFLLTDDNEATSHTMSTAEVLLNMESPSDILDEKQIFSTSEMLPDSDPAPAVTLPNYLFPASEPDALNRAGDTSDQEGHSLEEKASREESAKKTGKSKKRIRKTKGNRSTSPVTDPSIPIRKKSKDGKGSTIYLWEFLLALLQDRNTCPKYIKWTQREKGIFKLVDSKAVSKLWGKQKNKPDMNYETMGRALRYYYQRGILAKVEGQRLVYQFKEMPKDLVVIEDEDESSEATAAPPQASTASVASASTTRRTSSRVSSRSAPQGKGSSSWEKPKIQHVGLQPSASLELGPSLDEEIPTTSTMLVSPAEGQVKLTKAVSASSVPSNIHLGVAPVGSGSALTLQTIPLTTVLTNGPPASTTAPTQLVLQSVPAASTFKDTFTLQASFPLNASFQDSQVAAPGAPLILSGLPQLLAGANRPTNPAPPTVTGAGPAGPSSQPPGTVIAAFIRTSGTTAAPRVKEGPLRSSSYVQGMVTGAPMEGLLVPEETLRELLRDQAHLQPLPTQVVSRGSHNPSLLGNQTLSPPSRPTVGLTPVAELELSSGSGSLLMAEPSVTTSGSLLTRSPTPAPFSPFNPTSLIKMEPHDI
Sequence of ETV1 (P50549 whole entry): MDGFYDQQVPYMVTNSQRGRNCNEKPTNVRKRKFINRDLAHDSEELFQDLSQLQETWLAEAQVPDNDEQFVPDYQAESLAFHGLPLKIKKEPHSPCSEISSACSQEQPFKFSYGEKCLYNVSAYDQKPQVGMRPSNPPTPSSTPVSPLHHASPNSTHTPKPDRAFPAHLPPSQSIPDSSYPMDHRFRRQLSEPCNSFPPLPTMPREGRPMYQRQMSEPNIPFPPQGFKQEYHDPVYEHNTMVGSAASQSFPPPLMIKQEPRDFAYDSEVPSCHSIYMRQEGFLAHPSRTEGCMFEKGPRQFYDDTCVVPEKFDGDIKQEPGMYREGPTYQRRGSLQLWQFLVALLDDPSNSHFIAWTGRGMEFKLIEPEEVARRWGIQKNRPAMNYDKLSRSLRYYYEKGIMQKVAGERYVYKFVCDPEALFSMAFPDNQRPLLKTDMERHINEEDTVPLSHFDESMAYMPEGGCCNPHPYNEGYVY
Sequence of ETV5 (P41161 whole entry): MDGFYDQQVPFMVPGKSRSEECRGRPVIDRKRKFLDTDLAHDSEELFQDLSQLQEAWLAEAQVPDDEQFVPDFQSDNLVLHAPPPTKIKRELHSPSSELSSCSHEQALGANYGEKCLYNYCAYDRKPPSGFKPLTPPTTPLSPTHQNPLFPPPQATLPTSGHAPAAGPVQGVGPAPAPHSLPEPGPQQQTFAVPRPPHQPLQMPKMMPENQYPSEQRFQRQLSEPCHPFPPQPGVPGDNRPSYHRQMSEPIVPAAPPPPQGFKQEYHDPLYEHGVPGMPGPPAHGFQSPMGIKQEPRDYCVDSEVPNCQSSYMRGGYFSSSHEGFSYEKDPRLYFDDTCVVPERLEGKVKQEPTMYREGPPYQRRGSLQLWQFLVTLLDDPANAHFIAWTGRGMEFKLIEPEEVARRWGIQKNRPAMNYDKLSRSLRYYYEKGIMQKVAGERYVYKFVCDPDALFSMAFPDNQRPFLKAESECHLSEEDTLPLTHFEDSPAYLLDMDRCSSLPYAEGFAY
Sequence of HSF1 (Q00613 whole entry): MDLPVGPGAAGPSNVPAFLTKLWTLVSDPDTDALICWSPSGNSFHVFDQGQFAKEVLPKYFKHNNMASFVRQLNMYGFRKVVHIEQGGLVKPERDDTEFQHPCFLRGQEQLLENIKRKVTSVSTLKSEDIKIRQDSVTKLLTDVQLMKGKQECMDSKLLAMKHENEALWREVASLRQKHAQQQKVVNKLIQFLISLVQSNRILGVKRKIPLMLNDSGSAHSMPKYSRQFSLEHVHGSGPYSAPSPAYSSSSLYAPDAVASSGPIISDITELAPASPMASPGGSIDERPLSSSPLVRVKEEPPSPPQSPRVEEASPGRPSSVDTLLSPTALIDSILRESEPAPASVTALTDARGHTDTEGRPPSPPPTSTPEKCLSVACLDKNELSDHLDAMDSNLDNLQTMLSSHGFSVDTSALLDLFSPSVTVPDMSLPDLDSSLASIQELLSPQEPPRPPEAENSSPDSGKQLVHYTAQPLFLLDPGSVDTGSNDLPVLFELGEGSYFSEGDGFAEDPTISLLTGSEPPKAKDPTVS

As for GATTTC, the binding signal was 1.77 fold enrichment (6-mer frequency, TF over GST control) with FLI1; 1.78 fold enrichment (6-mer frequency, TF over GST control) in the assay with ELK1; 1.55 fold enrichment (6-mer frequency, TF over GST control) in the assay with GABPA; 2.15 fold enrichment (6-mer frequency, TF over GST control) with ERG; 1.62 fold enrichment (6-mer frequency, TF over GST control) in the assay with ELF1; 1.71 fold enrichment (6-mer frequency, TF over GST control) with EHF. In addition, the binding signal in the assay with SPI1 was 1.67 fold enrichment (6-mer frequency, TF over GST control); in the assay with SPIB, 1.72 fold enrichment (6-mer frequency, TF over GST control); with ELK3, 1.73 fold enrichment (6-mer frequency, TF over GST control); in the assay with FEV, 2.86 fold enrichment (6-mer frequency, TF over GST control); with ETV5, 1.92 fold enrichment (6-mer frequency, TF over GST control); with HSF1, 1.56 fold enrichment (6-mer frequency, TF over GST control). In addition, the binding signal with SPIC was 1.65 fold enrichment (6-mer frequency, TF over GST control); with ELF4, 1.7 fold enrichment (6-mer frequency, TF over GST control); in the assay with ELK4, 1.64 fold enrichment (6-mer frequency, TF over GST control); with ETV2 it was 1.64 fold enrichment (6-mer frequency, TF over GST control); in the assay with ELF3, 1.62 fold enrichment (6-mer frequency, TF over GST control); in the assay with CRX it was 1.52 fold enrichment (6-mer frequency, TF over GST control). Moreover, the binding signal with ETV1 was 1.79 fold enrichment (6-mer frequency, TF over GST control).
